Data published in article PMC12820563, “FoxP3 forms a head-to-head dimer in vivo and stabilizes its multimerization on adjacent microsatellites”.
The full ranking holds about 16,000 sequences; the median of “rpm ratio (pull-down/input)” is about 0.5, and the highest 2% start at about 5.5. For the sample, the highest values were picked, then their nearest neighbours and some sequences at random.

Target: T1, MBP-FoxP3dN (Mus musculus, UniProt Q99JB6 188-423)
T1 sequence: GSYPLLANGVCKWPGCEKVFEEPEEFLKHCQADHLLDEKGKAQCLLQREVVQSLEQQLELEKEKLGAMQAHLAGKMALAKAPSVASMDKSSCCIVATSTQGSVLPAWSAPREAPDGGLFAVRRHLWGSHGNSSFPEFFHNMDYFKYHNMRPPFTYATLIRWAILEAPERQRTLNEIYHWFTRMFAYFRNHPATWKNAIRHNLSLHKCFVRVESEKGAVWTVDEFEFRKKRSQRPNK
Experiment: PD-seq (MBP pull-down with sequencing); 20 mM Tris-HCl pH 7.5, 100 mM NaCl, 1.5 mM MgCl2, 0.4 uM protein, 0.1 uM dsDNA library, 30 min, room temperature, amylose pull-down; high values mean tight binding
Conditions: protein: recombinant; tags: His6-MBP; chain copies: 2; dsDNA, one strand shown
Procedure, shortened: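 Amylose resin was used to capture complexes formed during 30 min at room temperature in Tris pH 7.5 buffer with NaCl and MgCl2 between 0.4 µM His6-MBP-tagged mouse FoxP3 or FoxP1 fragment lacking the N-terminus, expressed in E. coli, and 0.1 µM Klenow-filled double-stranded degenerate DNA library. After three washes, the DNA was released with proteinase K, barcoded by PCR and sequenced on Illumina. Binding is pooled-replicate reads-per-million enrichment, pull-down over input.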

Row | Sequence | binding signal
1 | GATGATTGTTCTCCCAGCTGATGAATTTATATTGTCGAGTAAACAAATTTTCCTAATCTTTCTGTTCAAGCGCCATCTAC | 2.37 RPM ratio (pull-down/input)
2 | GATGATTGTTCTCCCAGCTGATGAATTCTGGTCGTCGAGTAAACAAATTTTCCTAATCTTTCTGTTCAAGCGCCATCTAC | 0.464 RPM ratio (pull-down/input)
3 | GATGATTGTTCTCCCAGCTGATGAATTAAAAATTTCGAGTAAACAAATTTTCCTAATCTTTCTGTTCAAGCGCCATCTAC | 0.202 RPM ratio (pull-down/input)
4 | GATGATTGTTCTCCCAGCTGATGAATTGGCCACGTCGAGTAAACAAATTTTCCTAATCTTTCTGTTCAAGCGCCATCTAC | 0.526 RPM ratio (pull-down/input)
5 | GATGATTGTTCTCCCAGCTGATGAATTCTCTGCATCGAGTAAACAAATTTTCCTAATCTTTCTGTTCAAGCGCCATCTAC | 0.793 RPM ratio (pull-down/input)
6 | GATGATTGTTCTCCCAGCTGATGAATTGCATCGGTCGAGTAAACAAATTTTCCTAATCTTTCTGTTCAAGCGCCATCTAC | 1.43 RPM ratio (pull-down/input)
7 | GATGATTGTTCTCCCAGCTGATGAATTTTGCTTGTCGAGTAAACAAATTTTCCTAATCTTTCTGTTCAAGCGCCATCTAC | 5.89 RPM ratio (pull-down/input)
8 | GATGATTGTTCTCCCAGCTGATGAATTGTATCTTTCGAGTAAACAAATTTTCCTAATCTTTCTGTTCAAGCGCCATCTAC | 1.68 RPM ratio (pull-down/input)
9 | GATGATTGTTCTCCCAGCTGATGAATTTCTGCACTCGAGTAAACAAATTTTCCTAATCTTTCTGTTCAAGCGCCATCTAC | 0.475 RPM ratio (pull-down/input)
10 | GATGATTGTTCTCCCAGCTGATGAATTGGGAAGGTCGAGTAAACAAATTTTCCTAATCTTTCTGTTCAAGCGCCATCTAC | 0.234 RPM ratio (pull-down/input)
11 | GATGATTGTTCTCCCAGCTGATGAATTTTCCCACTCGAGTAAACAAATTTTCCTAATCTTTCTGTTCAAGCGCCATCTAC | 0.213 RPM ratio (pull-down/input)
12 | GATGATTGTTCTCCCAGCTGATGAATTTGAGTTTTCGAGTAAACAAATTTTCCTAATCTTTCTGTTCAAGCGCCATCTAC | 0.885 RPM ratio (pull-down/input)
13 | GATGATTGTTCTCCCAGCTGATGAATTTGGCATTTCGAGTAAACAAATTTTCCTAATCTTTCTGTTCAAGCGCCATCTAC | 6.16 RPM ratio (pull-down/input)
14 | GATGATTGTTCTCCCAGCTGATGAATTTTGCATCTCGAGTAAACAAATTTTCCTAATCTTTCTGTTCAAGCGCCATCTAC | 7.18 RPM ratio (pull-down/input)
15 | GATGATTGTTCTCCCAGCTGATGAATTCGCATCTTCGAGTAAACAAATTTTCCTAATCTTTCTGTTCAAGCGCCATCTAC | 5.81 RPM ratio (pull-down/input)
16 | GATGATTGTTCTCCCAGCTGATGAATTGTTCGCATCGAGTAAACAAATTTTCCTAATCTTTCTGTTCAAGCGCCATCTAC | 1.1 RPM ratio (pull-down/input)
17 | GATGATTGTTCTCCCAGCTGATGAATTTGCTTTCTCGAGTAAACAAATTTTCCTAATCTTTCTGTTCAAGCGCCATCTAC | 5.95 RPM ratio (pull-down/input)

Row | Sequence | binding signal
18 | GATGATTGTTCTCCCAGCTGATGAATTATTGGAGTCGAGTAAACAAATTTTCCTAATCTTTCTGTTCAAGCGCCATCTAC | 0.296 RPM ratio (pull-down/input)
19 | GATGATTGTTCTCCCAGCTGATGAATTAGTTATGTCGAGTAAACAAATTTTCCTAATCTTTCTGTTCAAGCGCCATCTAC | 3.79 RPM ratio (pull-down/input)
20 | GATGATTGTTCTCCCAGCTGATGAATTGCAACTCTCGAGTAAACAAATTTTCCTAATCTTTCTGTTCAAGCGCCATCTAC | 2.79 RPM ratio (pull-down/input)
21 | GATGATTGTTCTCCCAGCTGATGAATTCTGCAATTCGAGTAAACAAATTTTCCTAATCTTTCTGTTCAAGCGCCATCTAC | 4.83 RPM ratio (pull-down/input)
22 | GATGATTGTTCTCCCAGCTGATGAATTCTGTCATTCGAGTAAACAAATTTTCCTAATCTTTCTGTTCAAGCGCCATCTAC | 4.31 RPM ratio (pull-down/input)
23 | GATGATTGTTCTCCCAGCTGATGAATTTTGCGCGTCGAGTAAACAAATTTTCCTAATCTTTCTGTTCAAGCGCCATCTAC | 3.39 RPM ratio (pull-down/input)
24 | GATGATTGTTCTCCCAGCTGATGAATTGAACGGGTCGAGTAAACAAATTTTCCTAATCTTTCTGTTCAAGCGCCATCTAC | 0.23 RPM ratio (pull-down/input)
25 | GATGATTGTTCTCCCAGCTGATGAATTTGTTAGCTCGAGTAAACAAATTTTCCTAATCTTTCTGTTCAAGCGCCATCTAC | 6.55 RPM ratio (pull-down/input)
26 | GATGATTGTTCTCCCAGCTGATGAATTTTTGTAGTCGAGTAAACAAATTTTCCTAATCTTTCTGTTCAAGCGCCATCTAC | 0.53 RPM ratio (pull-down/input)
27 | GATGATTGTTCTCCCAGCTGATGAATTGTCATTTTCGAGTAAACAAATTTTCCTAATCTTTCTGTTCAAGCGCCATCTAC | 0.999 RPM ratio (pull-down/input)
28 | GATGATTGTTCTCCCAGCTGATGAATTATGCCACTCGAGTAAACAAATTTTCCTAATCTTTCTGTTCAAGCGCCATCTAC | 6.25 RPM ratio (pull-down/input)
29 | GATGATTGTTCTCCCAGCTGATGAATTGTAGCCGTCGAGTAAACAAATTTTCCTAATCTTTCTGTTCAAGCGCCATCTAC | 0.622 RPM ratio (pull-down/input)
30 | GATGATTGTTCTCCCAGCTGATGAATTATATATATCGAGTAAACAAATTTTCCTAATCTTTCTGTTCAAGCGCCATCTAC | 1.27 RPM ratio (pull-down/input)
31 | GATGATTGTTCTCCCAGCTGATGAATTTTAGTTATCGAGTAAACAAATTTTCCTAATCTTTCTGTTCAAGCGCCATCTAC | 1.33 RPM ratio (pull-down/input)
32 | GATGATTGTTCTCCCAGCTGATGAATTTGTTGTGTCGAGTAAACAAATTTTCCTAATCTTTCTGTTCAAGCGCCATCTAC | 8.35 RPM ratio (pull-down/input)
33 | GATGATTGTTCTCCCAGCTGATGAATTTTTTAGTTCGAGTAAACAAATTTTCCTAATCTTTCTGTTCAAGCGCCATCTAC | 0.299 RPM ratio (pull-down/input)
